IL1B secr inh – qHTS for Inhibitors of Inflammasome Signaling: IL-1-beta AlphaLISA Primary Screen | 4.7% of 360,000 active | activity change, % at 57.5 µM | THP-1 LPS/ATP IL-1B secretion, AlphaLISA, 16 h; stronger effect = lower value; in the data active = activity change below about -50%; inconclusive = mostly about -30% to -49%; also: % is scaled to controls: 0 for no effect and ±100 for the full control effect
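THP-1 cells pretreated 1 hr with compounds (up to 57.5 uM final), then stimulated with LPS (250 ng/mL final) plus ATP (1.25 mM final); secreted IL-1B measured by AlphaLISA after 16 hr, decreased signal indicating inhibition.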
TDP1 cell noCPT – qHTS for Inhibitors of human tyrosyl-DNA phosphodiesterase 1 (TDP1): qHTS in cells in absence of CPT; Potency, µM (highest dose often 46.2 µM), for the others: at the highest dose activity change, negative = growth inhibition, actives largely listed as inhibitors; 15% of 420,000 active; AID 686978, 2013; DT40 Tdp1-/- hTDP1 cells, no CPT, ATP luminescence, 48 h; also: potency is read from the fitted curve at half-maximal effect; % is scaled to controls: 0 for no effect and ±100 for the full control effect; nearly all actives have a fitted effect of over 55% in size
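Stably hTDP1-transfected Tdp1-null chicken DT40 cells were treated with library compounds minus camptothecin and grown for at least 48 hr at 37 °C, after which cellular ATP was quantified by luminescence.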
TGFb SMAD3 inh – qHTS for Inhibitors of TGF-b. HepG2 CAGA-GFP TGF-b/SMAD3 reporter, GFP fluorescence, 18 h; TGF-beta stimulated, 500 pg/mL final. 1.2% of 410,000 active. AID 588855, 2011. Potency, µM (highest dose often 46.1 µM), without a hit: top-dose activity, negative = inhibition, usual class: inhibitors; also: potency is read from the fitted curve at half-maximal effect; % is scaled to controls: 0 for no effect and ±100 for the full control effect; nearly all actives have a fitted effect of over 65% in size
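Smad-responsive CAGA-GFP expression was quantified in HEPG2 cells exposed to compounds and 500 pg/mL final TGF-beta for 18 h at 37 degrees C; unstimulated wells defined full inhibition.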
HepG2 tox – qHTS for Inhibitors of TGF-b: Cytotox Counterscreen; HepG2 CAGA-GFP viability, ATP luminescence, 18 h; AID 588856, 2011; 0.76% of 410,000 active; Potency, µM (top dose mostly 46.1 µM), without a hit: top-dose activity change, negative = cytotoxicity, actives largely listed as cytotoxic; also: potency is read from the fitted curve at half-maximal effect
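CellTiter-Glo luminescence gave cytotoxicity after 18 hours at 37 degrees C. The cells were HepG2 CAGA-GFP in 1% FBS DMEM, stimulated with 500 pg/mL TGF-beta after compound addition. %Activity was normalised to no-cell wells (complete cell-killing) and DMSO (no toxicity), and curves were fitted and classified.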
TDP1 cell CPT – qHTS for Inhibitors of human tyrosyl-DNA phosphodiesterase 1 (TDP1): qHTS in cells in presence of CPT; chicken DT40 Tdp1-/-;hTDP1 cells + 20 nM CPT, ATP luminescence, 48 h; Potency, µM (series often up to 46.2 µM), for inactives: at the top dose activity change, negative = growth inhibition, actives largely listed as inhibitors; 12% of 420,000 active; AID 686979, 2013; also: potency is read from the fitted curve at half-maximal effect; % is scaled to controls: 0 for no effect and ±100 for the full control effect; nearly all actives have a fitted effect of over 55% in size
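Chicken DT40 Tdp1-/- cells complemented with human TDP1, 400 cells/well, exposed to compounds plus 20 nM camptothecin for at least 48 h at 37 C; viability read as ATP content by CellTiter-Glo luminescence.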
ASM inhibitor – Inhibitors of Secretory Acid Sphingomyelinase (S-ASM): qHTS. Potency, µM (highest dose often 57.5 µM), inactives show at the top dose activity change, negative = inhibition, hits mostly inhibitors. 0.006% of 340,000 active. AID 504937, 2011. placental ASM, HMU-PC fluorogenic substrate, 60 min. Sphingomyelin phosphodiesterase (Homo sapiens), P17405; also: potency is read from the fitted curve at half-maximal effect
Target sequence (P17405 47-631 limits assumed): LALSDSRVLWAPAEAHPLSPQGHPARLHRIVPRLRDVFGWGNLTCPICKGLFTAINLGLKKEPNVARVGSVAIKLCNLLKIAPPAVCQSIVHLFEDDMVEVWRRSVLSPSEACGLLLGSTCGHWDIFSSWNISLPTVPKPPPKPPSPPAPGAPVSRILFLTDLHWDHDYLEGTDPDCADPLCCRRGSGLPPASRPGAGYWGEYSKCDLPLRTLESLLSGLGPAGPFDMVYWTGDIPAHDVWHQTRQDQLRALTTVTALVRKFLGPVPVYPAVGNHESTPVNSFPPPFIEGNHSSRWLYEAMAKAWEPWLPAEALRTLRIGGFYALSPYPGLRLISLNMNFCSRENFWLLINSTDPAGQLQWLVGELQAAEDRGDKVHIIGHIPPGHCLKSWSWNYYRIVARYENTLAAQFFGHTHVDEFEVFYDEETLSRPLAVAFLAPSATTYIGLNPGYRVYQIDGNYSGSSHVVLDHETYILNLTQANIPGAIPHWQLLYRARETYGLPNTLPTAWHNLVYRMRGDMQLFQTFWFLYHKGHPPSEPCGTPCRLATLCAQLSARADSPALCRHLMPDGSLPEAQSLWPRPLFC
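Fluorogenic HMU-PC substrate (9 uM final) is turned over by placental ASM in 60 min at 37 C after a 10 min compound preincubation. Reaction ended by alkaline stop (pH 10), with fluorescence read at 386/447 nm.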
* hit, by the source's call; ? = inconclusive; . = no result given; [ ] = dose if it differs, or a comment. Hits are enriched below; roughly 19% of the tested compounds scored in any of these assays. Unless noted, calls follow the shape of the dose curve; as a rule, active = well fitted curve in the direction sought with a large enough effect; inconclusive = small, poorly fitted or top-dose-only effect, or another doubt; inactive = no such curve, though single readings can be large; an effect the other way counts as inactive or inconclusive.

SMILES | IL1B secr inh | TDP1 cell noCPT | TGFb SMAD3 inh | HepG2 tox | TDP1 cell CPT | ASM inhibitor
Cc1cccc(NC(=O)c2nc[nH]c2C(=O)NCCN(CCNC(=O)c2[nH]cnc2C(=O)Nc2cccc(C)c2)CCNC(=O)c2[nH]cnc2C(=O)Nc2cccc(C)c2)c1 | -23 | 5.8µM* | 19% | -1% | 6.5µM* | -14%
COCCn1c(SCC(=O)/C=C2\N(C)c3ccccc3C2(C)C)nnc1-c1ccncc1 | ? | 23µM* | -14% | -20% | 23µM* | 9%
CCCc1c(C)nn(C(=O)/C(C#N)=N/Nc2ccccc2[N+](=O)[O-])c1C | 1 | -21% | 0% | -1% | -5% | -2%
Cc1ccc(CCNc2ncnc(Cl)c2N)cc1 | -22 | 0.52µM* | -19% | -19% | 0.46µM* | 2%
O=C(NCc1cccnc1)c1cc(-c2ccccc2)on1 | 48 | ? | -15% | -20% | ? | -1%
Cn1c(=O)n(C)c2cc(N3CCOCC3)c(NS(=O)(=O)c3ccc(F)cc3)cc21 | . | ? | 15% | 3% | ? | .
C=CC(=O)Nc1cccc(Oc2cc(Cl)nc3[nH]ccc23)c1 | -72* | ? | ? | -21% | 16µM* | -3%
Cc1ccc(Cc2c(C)nc3nc(SCC(=O)NCCC(C)C)nn3c2C)cc1 | . | 23µM* | 1% | -4% | ? | .
CCOC(=O)N1CCC(NC(=O)c2ccc3c(c2)N(C)CCS3)CC1 | 9 | ? | -29% | -2% | ? | 392%
CCOC(=O)c1c(C)[nH]c(C(=O)OC(C)C(=O)NC2(C#N)CCCCC2)c1C (stereo unspecified) | -9 | ? | -1% | 4% | ? | .
COc1cc(-c2nc(-c3ccccc3)c(-c3ccc(Br)cc3)[nH]2)cc(OC)c1O | . | ? | 13µM* | -70% | ? | .
COC(=O)[C@H]1C[C@@]2(O)CN(S(=O)(=O)c3ccc(C)cc3)C[C@@]2(OC(=O)Nc2cccs2)C[C@H]1C(=O)OC | ? | ? | -21% | -29% | ? | .
COc1ccc(-c2cc(C(F)(F)F)nc(SCC(=O)NC(C)c3ccccc3)n2)cc1 (stereo unspecified) | . | 15µM* | -4% | -26% | ? | .
C[C@@H]1CCCCO[C@H](CN(C)Cc2ccc(Cl)c(Cl)c2)[C@@H](C)CN([C@H](C)CO)C(=O)c2cc(N(C)C)ccc2O1 | ? | 23µM* | ? | -19% | 18µM* | .
COc1ccc(Br)cc1-c1nc(CCl)cs1 | -3 | 15µM* | -28% | -22% | 13µM* | 0%
COc1cc(/C=C(\C#N)c2nc3ccccc3[nH]2)cc(Br)c1OCc1ccc(F)cc1 | 2 | ? | 6% | -28% | ? | 33%
Cc1ccccc1-c1noc(-c2ccc(N3CCCC3)c([N+](=O)[O-])c2)n1 | . | -14% | 0% | 1% | -9% | .
CCCCN(C)CCNC(=S)Nc1ccc2nc(N3CCN(CC)CC3)cc(C)c2c1 | -63* | ? | -26% | -35% | ? | 195%
CCOc1ccc(N=c2cc(-c3ccc(OC)cc3)oc3ccccc23)cc1 | -14 | 26µM* | ? | -33% | 26µM* | -19%
CC(NC(=O)C1CCN(c2nc3ccccc3nc2C(F)(F)F)CC1)c1ccccc1 (stereo unspecified) | . | ? | ? | 2% | -24% | .
CCN(CC)CCCn1c2c(c(SCC(=O)Nc3cc(C)on3)nc1=O)CCC2 | 10 | -22% | 11% | -1% | 9% | -2%
COc1ccc2cc(C)c3nnc(SCC(=O)Nc4nc(-c5ccc(F)cc5)cs4)n3c2c1 | 8 | 23µM* | ? | 0% | 21µM* | 3%
COc1cccc(NC(=O)c2ccc(CN3CCN(c4ccccc4)CC3)cc2)c1 | -2 | 18µM* | -16% | -23% | ? | 0%
Cc1cccc(NS(=O)(=O)c2c(C(=O)N3CCCC3)c(C)n(C)c2C)c1 | 17 | 9% | -9% | 2% | -2% | 2%
C/C(=N\Nc1ccc(S(N)(=O)=O)cc1[N+](=O)[O-])c1cccnc1 | 2 | -22% | 31% | 34% | 10% | -1%
SMILES | IL1B secr inh | TDP1 cell noCPT | TGFb SMAD3 inh | HepG2 tox | TDP1 cell CPT | ASM inhibitor
CCCn1ncc(CN2CCN(CCc3ccccc3)C(CCO)C2)c1C (stereo unspecified) | 14 | 0% | 2% | -5% | 0% | -1%
CCCCCc1ccc(-c2cn(Cc3ccc(C(=O)c4ccccc4)cc3)nn2)cc1 | 4 | 4.1µM* | ? | 6% | 3.3µM* | -3%
Cc1ccccc1Nc1nn2c(=O)c3ccccc3nc2s1 | 10 | ? | -2% | 10% | ? | -3%
COc1cccc(Cn2ccn(-c3ccc(F)cc3)c(=O)c2=O)c1 | . | 1% | -3% | -5% | -4% | .
COc1ccc(N(C(C)=O)c2nc(C)cc(C)c2C#N)c(OC)c1 | 8 | 12% | -2% | -1% | 15% | 1%
COC(=O)[C@]1(Cc2ccccc2)N[C@H](CN(C)S(=O)(=O)c2ccc(C(C)(C)C)cc2)[C@@H]2C(=O)N(C)C(=O)[C@@H]21 | -25 | ? | -18% | -8% | 18µM* | 8%
Cc1ccc2ccc3cc(C(=O)N4CCN(c5ccccc5)CC4)nc3c2[nH]1 | . | 18µM* | ? | -37% | ? | .
Cc1ccc(C(=O)NN2C(=O)c3ccc(S(=O)(=O)c4ccc(C(=O)O)cc4)cc3C2=O)cc1 | 16 | ? | 20% | 11% | 18µM* | -1%
CCOc1ccc2nc(NC(=O)CS(=O)(=O)c3ccc(Cl)cc3)sc2c1 | . | 16µM* | 0% | -62% | ? | .
Cn1cc(/C=C/C(=O)c2ccccc2)c2ccccc21 | -4 | ? | 0% | -61% | -23% | 175%
Cc1cccc(-c2nc(S(=O)(=O)c3ccc(Cl)cc3)c(N3CCCCCC3)o2)c1 | . | ? | -5% | 0% | ? | .
COc1ccc(NC(=O)c2cc(CN3CCCC3)on2)cc1Cl | . | -11% | 3% | -4% | 0% | .
